The full ranking holds about 33,000 sequences; the median of “E-score (-0.5 to 0.5)” is about -0.017, and the highest 2% start at about 0.3. Only a selection was taken, and the highest values are over-represented in it overall.
These sequences were tested against T1, Sut1 (UniProt P53032) (assay: PBM E-score (8-mer binding enrichment) (E-score (-0.5 to 0.5)); higher = stronger / more preferred TF binding). Conditions: protein concentration: 200 nM; construct: GST-full length.
T1 sequence: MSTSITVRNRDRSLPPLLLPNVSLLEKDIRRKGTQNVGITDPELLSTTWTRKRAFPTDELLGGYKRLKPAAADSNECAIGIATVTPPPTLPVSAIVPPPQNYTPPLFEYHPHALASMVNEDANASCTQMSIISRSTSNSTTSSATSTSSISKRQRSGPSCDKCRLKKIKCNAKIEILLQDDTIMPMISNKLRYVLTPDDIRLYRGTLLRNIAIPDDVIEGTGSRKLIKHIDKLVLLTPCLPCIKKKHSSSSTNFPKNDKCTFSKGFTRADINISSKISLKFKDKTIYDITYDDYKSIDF
Description: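 Universal 'all 10-mer' protein binding microarrays (Agilent AMADID 015681) probed with GST-tagged S. cerevisiae TFs (full-length or DBD) made by in vitro transcription/translation (PURExpress), about 100-200 nM. Bound TF was detected with fluorescent anti-GST. Each ungapped 8-mer (which stands for itself and its reverse complement) is scored by the PBM enrichment score (E-score), a modified Wilcoxon-Mann-Whitney statistic from -0.5 to +0.5, computed with the Universal PBM Analysis Suite. Scale: above 0.35 generally sequence-specific binding.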

Sequence | PBM E-score
AAAAGTCC | 0.394
CAGTCACA | -0.17
ATTCGGGC | -0.0696
CACCGGAG | 0.437
GACTACGA | 0.0667
ACTTCTCA | -0.033
ATACCGGC | -0.0331
ATCCGACC | 0.00218
ATCCGGTG | 0.0918
GTACAAAC | 0.0652
CACCGAAA | 0.137
CCCTTCAA | -0.068
ACAAGTCG | -0.264
TAGTCCAA | -0.01
AGTCCCGG | 0.1
ATTTTCCG | 0.4
AAGGTCCT | -0.239
ACCTCAGC | -0.106
GCCGAGCA | -0.305
ATTTCCGA | 0.231
ACAGTCCC | -0.2
TTACGGAA | 0.198
ATAACGGA | 0.341
ATCGGATA | 0.288
GGTTAACA | 0.0261

Sequence | PBM E-score
AAAATGAT | 0.342
CCTGTTTC | -0.0625
AACTCACT | -0.151
GACTCGGC | -0.033
AGCAGTTC | 0.0132
CAAAGTTG | -0.0132
AATATATC | 0.322
AAGGTCTA | -0.127
GGAATGAA | 0.166
TAAAATAA | 0.213
GCTACTCC | 0.3
GAACCCTC | -0.17
AAAATAAA | 0.347
GACTCATA | 0.0779
AGTTTACA | 0.106
AACCCGGA | 0.333
GCATCGGA | 0.348
CCCGGACC | 0.339
CGATTCTA | -0.0107
AGCCTTTG | -0.165
AAGCCTGA | -0.208
ACGCGGCC | -0.273
GTCAGGAC | -0.206
ATTTTATC | 0.321
AACGGAGG | -0.0314

Sequence | PBM E-score
CCGGAGGC | 0.156
CAGGTCCG | 0.438
CCTACTCA | 0.021
AAATATGA | 0.114
ATCGGAAT | 0.352
AGCACGCG | 0.0217
ATTCCGGG | 0.295
CTGCGGAC | 0.165
ACTTATAG | 0.0142
ACCCCGGT | 0.191
CGTTATAA | 0.135
CGTCCGAC | -0.14
CGGAGTCA | 0.474
AAAGCCCG | 0.208
ACCCAGAC | -0.0554
TGGAGCAA | -0.0175
AAACGGAG | 0.37
CTTATATC | 0.222
GTTACACA | -0.2
CCTCGGCG | -0.0382
GATTCCGA | 0.337
TACGCGTA | -0.0808
GATCCGAA | 0.26
CAGGTTAG | -0.082
AGTTAAAG | 0.0654

Sequence | PBM E-score
GCTATAAA | 0.194
ACACTTAC | 0.0992
ACTCGCTA | 0.0713
GACAACGA | 0.104
ACTCGGAT | 0.0613
TACGGAAA | 0.278
ATGGAGTC | 0.0281
GTCGTTGA | -0.0946
CCCCGACA | 0.0397
CGACGCTA | -0.089
GTCCGTAA | 0.342
AGCGCACC | -0.0534
CCTCCGCG | -0.0947
AGGACTCA | -0.114
GCTCCGTA | 0.291
ATTTTAGG | 0.113
GAATGTCC | 0.282
CATCGGAA | 0.269
CGATTGAG | -0.0533
CTACGGAA | 0.0897
AATTAAAC | 0.329
GAAAGAAA | 0.294
TAACAGGA | 0.0331
ACGCAAAC | -0.0168
GGCTAATA | 0.17

Sequence | PBM E-score
AGTCTCTG | -0.12
AGATGGTA | 0.0768
CCCAGCCG | -0.222
ATTATTCA | 0.289
ATCAAGAT | 0.158
CAATGGGG | -0.163
CTCTCGCC | -0.182
ATAGTCCC | -0.206
AGGTCCAG | -0.0827
GATTCGGC | 0.0544
ATCTCGGA | 0.368
ACAAGAAA | 0.218
GTTGCGCA | -0.226
CGGACTTA | 0.492
CACTCACG | -0.0637
ACCTGATC | -0.177
GTTATTTA | 0.257
CATGTCCA | 0.0978
TCTCCGCA | 0.225
CATTTCAA | 0.275
CGGAGTAA | 0.483
CGGTGTCC | 0.0917
ATTCCGGA | 0.42
ACCCAACG | -0.0276
AAGTGATT | 0.237

Sequence | PBM E-score
CGATTCCC | -0.0189
CTTGGGGC | -0.245
CGGAGTGC | 0.468
GCAGAATA | -0.0687
AAAAAACT | 0.198
CCCCGTCC | -0.194
CATCTGCG | -0.0835
CATACGGG | -0.186
CCCCGGCG | -0.00882
CGGACATA | 0.433
GATAGTAC | -0.00235
CAGCTCCG | 0.461
CAGAAATC | 0.0914
TAGCGTCA | -0.116
AATTATCC | 0.1
ATCCGGAT | 0.257
CGGGCCCG | 0.316
AATAAATA | 0.374
AGGACTGC | -0.334
CTCGGAAC | 0.182
CGGACTAA | 0.454
ACCAAACC | 0.0288
ACATATAT | 0.266
AGGAGATC | 0.0207
AGAAAAAG | 0.138

Sequence | PBM E-score
AAGGAGTA | 0.0607
AGCCCATC | -0.23
TGCCGGAA | 0.188
GCCGGTAA | 0.121
TCTCCGAA | 0.446
GGTTATGA | -0.00868
TCAGGACA | -0.0448
AGCCGGAA | 0.233
CAGTCGGA | 0.204
ATTTTGCG | 0.193
GACTCGGA | 0.33
CTTACTCA | -0.0535
CAACGGTC | -0.0872
AATAATTA | 0.329
CAAACAAA | 0.161
CCCGGATC | 0.213
GAGGCTCC | 0.0186
TCGGACAA | 0.367
CCCGAAAA | 0.177
TCGTTCCA | -0.0676
TAACCGTA | -0.0185
AGTTTTAT | 0.211
AATGTGAG | 0.13
AGAGCGGG | -0.0998
AAAGTTCT | 0.149

From the supplement of paper PMC3334620
